# Assay outcomes (PubChem BioAssay)
# Hits are enriched below; roughly 12% of the tested compounds scored in any of these assays.
# HP1b binding inh: HTS for Inhibitors of HP1-beta Chromodomain Interactions with Methylated Histone Tails. 390,000 compounds, 0.56% hits. Chromobox protein homolog 1 (Homo sapiens), P83916. AlphaScreen HP1-beta / biotin-H3K9me3 peptide binding. Potency, µM (top dose mostly 114 µM), for inactives: top-dose activity change, negative = inhibition, hits mostly inhibitors. AID 540317, 2011; note: nearly all actives have a fitted effect of over 70% in size
#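 AlphaScreen: HP1-beta (50 nM) preformed 30 min with biotin-H3(1-18)K9me3 peptide (50 nM) in PBS pH 7.4, 0.01% Tween-20. Compound added for 30 min at RT, then streptavidin donor/nickel chelate acceptor beads (10 ug/mL) for 30 min.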
# BAZ2B block: qHTS Assay for Inhibitors of BAZ2B; AlphaScreen BAZ2B-H3K14Ac peptide displacement; Potency, µM (series often up to 114 µM), for inactives: at the top dose activity change, negative = inhibition, most hits filed as inhibitors; 360,000 compounds, 4.4% hits; note: % is set by controls: 0 for no effect and ±100 for the full control effect; nearly all actives have a fitted effect of over 60% in size
#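 AlphaScreen luminescence quantifies BAZ2B engagement of H3K14Ac peptide; the protein and biotinylated peptide are both at 50 nM final, buffer PBS pH 7.4 with 0.01% Tween-20, all steps at room temperature.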
# G9a inh: qHTS Assay for Inhibitors of Histone Lysine Methyltransferase G9a; G9a H3K9 monomethylation, AlphaScreen, 2 h; Potency, µM (doses to about 102 µM), without a hit: top-dose activity, negative = inhibition, hits mostly inhibitors; 350,000 compounds, 8.8% hits; note: % is set by controls: 0 for no effect and ±100 for the full control effect; nearly all actives have a fitted effect of over 75% in size
#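 Enzyme 20 nM + cpd, 15 min RT; add b-H3K9 pep 500 nM / SAM 20 uM; 2 h RT; anti-H3K9me1 Ab 0.5 ug/mL + SA donor / anti-rabbit acceptor beads 20 ug/mL each, 10 min; AlphaScreen read.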
# PLK1 PBD inh: qHTS for Inhibitors of PLK1-PDB (polo-like kinase 1 - polo-box domain): Primary Screen. 360,000 compounds, 2.8% hits. Plk1 PBD binding of FITC phosphopeptide, fluorescence polarization. Potency, µM, for inactives: max response, negative = inhibition, actives largely listed as inhibitors; note: series mostly up to about 57 µM; % is set by controls: 0 for no effect and ±100 for the full control effect; nearly all actives have a fitted effect of over 65% in size
# Sfp PPTase inh: qHTS Assay for Inhibitors of Bacillus subtilis Sfp phosphopantetheinyl transferase (PPTase); Biochemical Sfp PPTase activity, qHTS; Potency, µM, without a hit: largest response in the series, negative = inhibition, hits mostly inhibitors; 310,000 compounds, 3.5% hits; AID 1490, 2009;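 note: the enzyme is Sfp with the accession as filed and its product quenches rhodamine fluorescence; 0% = enzyme reaction without inhibitor and -100% = no enzyme wells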
#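 Buffer: 50 mM Hepes-Na pH 7.6, 10 mM MgCl2, 0.01% Nonidet P-40, 0.01% BSA. Enzyme 15 nM, pre-exposed to compound 15 min; substrates then added and fluorescence change tracked over 30 min.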
# JMJD2A Tudor inh: qHTS Assay for Inhibitors of JMJD2A-Tudor Domain; AlphaScreen JMJD2A-Tudor / H3K4me3 peptide binding; Lysine-specific demethylase 4A (Homo sapiens), O75164; Potency, µM (titrated, usually from 114 µM), inactives show at the highest dose activity change, negative = inhibition, actives largely listed as inhibitors; AID 504339, 2011; 390,000 compounds, 4.4% hits; note: % is set by controls: 0 for no effect and ±100 for the full control effect; nearly all actives have a fitted effect of over 50% in size
# Target sequence (O75164 whole entry, looked up, the tested form may be a part): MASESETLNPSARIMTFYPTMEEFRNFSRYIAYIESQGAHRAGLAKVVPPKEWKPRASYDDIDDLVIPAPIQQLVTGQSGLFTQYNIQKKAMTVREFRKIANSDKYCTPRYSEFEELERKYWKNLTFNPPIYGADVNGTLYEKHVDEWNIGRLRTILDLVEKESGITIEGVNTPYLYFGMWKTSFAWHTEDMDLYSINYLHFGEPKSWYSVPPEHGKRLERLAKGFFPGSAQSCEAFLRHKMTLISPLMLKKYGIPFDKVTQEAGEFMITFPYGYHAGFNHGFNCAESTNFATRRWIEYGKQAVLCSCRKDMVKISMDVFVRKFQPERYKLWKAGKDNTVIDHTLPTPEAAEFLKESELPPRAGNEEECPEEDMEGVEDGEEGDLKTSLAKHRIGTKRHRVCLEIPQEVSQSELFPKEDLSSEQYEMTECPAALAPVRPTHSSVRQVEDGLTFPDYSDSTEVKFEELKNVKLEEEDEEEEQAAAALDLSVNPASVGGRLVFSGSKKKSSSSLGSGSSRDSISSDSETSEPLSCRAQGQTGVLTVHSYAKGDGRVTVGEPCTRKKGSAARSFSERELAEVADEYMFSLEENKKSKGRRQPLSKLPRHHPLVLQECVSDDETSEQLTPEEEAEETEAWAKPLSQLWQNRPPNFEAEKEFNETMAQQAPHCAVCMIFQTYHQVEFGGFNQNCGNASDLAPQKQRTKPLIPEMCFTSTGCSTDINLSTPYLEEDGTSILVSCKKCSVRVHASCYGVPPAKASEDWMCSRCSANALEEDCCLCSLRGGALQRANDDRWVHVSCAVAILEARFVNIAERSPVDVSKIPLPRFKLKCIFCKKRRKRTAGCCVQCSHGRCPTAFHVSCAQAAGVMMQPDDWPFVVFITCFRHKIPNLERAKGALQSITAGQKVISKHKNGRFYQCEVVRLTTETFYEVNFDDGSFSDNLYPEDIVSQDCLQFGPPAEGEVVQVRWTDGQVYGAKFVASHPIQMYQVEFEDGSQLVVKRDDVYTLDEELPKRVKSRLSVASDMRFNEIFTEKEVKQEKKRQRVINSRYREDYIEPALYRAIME
# Numbers without * were called inactive; u = inconclusive; x = no result given; ! = not confirmed by another sample; [ ] = remark or other dose. Calls come from the whole dose curve; as a rule, active = well fitted curve in the direction sought with a large enough effect; inconclusive = small, poorly fitted or top-dose-only effect, or another doubt; inactive = no such curve, though single readings can be large; an effect the other way counts as inactive or inconclusive. Potency is the fitted concentration of half-maximal effect.
SMILES,HP1b binding inh,BAZ2B block,G9a inh,PLK1 PBD inh,Sfp PPTase inh,JMJD2A Tudor inh
CC1=NN=C(c2ccccc2)C(c2c[nH]c3ccccc23)N1O (stereo not given),-10%,-10%,u,-13%,27%,-19%
CC(=O)Nc1ccc(C2=NNC(=Nc3cccc(S(=O)(=O)N(C)C)c3)SC2)cc1,u,-32%,25µM*,19µM*,13µM*,35µM*
COc1cccc(CN2CCNC(=O)C2CC(=O)NC2CCCCC2)c1OC (stereo not given),44%,-14%,35µM*,-8%,12%,-6%
O=C(Cn1c(=O)n(-c2ccc(Cl)cc2)c(=O)c2sc3ccccc3c21)NC1CCCC1,36%,-24%,0%[59 µM],x,x,-5%
CC(=O)C1=C(O)C(=O)N(Cc2cccnc2)C1c1ccc(C(C)C)cc1 (stereo not given),44%,-32%,56µM*,-15%,13%,-11%
Cc1cccc(OCCNC(=O)c2ncn[nH]2)c1,37%,9%,15%[59 µM],0%,-5%,-15%
O=[N+]([O-])c1ccccc1CCc1cnc(Cl)s1,49%,-13%,8%,3%,2%,-10%
COc1ccc(-c2n[nH]c(=S)n2-c2ccc(Br)cc2)cc1OC,6%,-32%,1.6µM*,-6%,-1%,50µM*
O=C(CC1C(=O)NCCN1Cc1ccccc1)NC1CCCCC1 (stereo not given),x,x,x,-18%,x,x
Cc1cc(C)cc(NC(=O)Cn2c(=O)n(-c3cc(C)cc(C)c3)c(=O)c3oc4ccccc4c32)c1,21%,-14%,-9%[59 µM],x,x,-17%
Nc1ccccc1Nc1cccc(C(F)(F)F)c1,u,50µM*,6.3µM*,-10%,7%,u
C[C@H]1[C@H](C)CC[C@]2(C(=O)O)CC[C@]3(C)C(=CCC4[C@@]5(C)C[C@@H](O)[C@H](O)[C@@](C)(CO)[C@@H]5CC[C@]43C)[C@H]12 (stereo not given in full),x,x,x,x,39%,x
COc1ccc2nc(N(Cc3cccnc3)C(=O)COc3ccccc3)sc2c1,15%,-8%,-1%[59 µM],x,x,-8%
CN(C)c1ccc(-c2n[nH]c(=S)n2-c2ccccc2)cc1,-14%,-14%,1.8µM*,-1%,-1%,7.9µM*
O=C(COC(=O)CNC(=O)c1ccccc1)NCCNC(=O)COC(=O)CNC(=O)c1ccccc1,18%,2%,17%[12.7 µM],1%,x,3%
CCCCNC(=O)C1CCN(Cc2ccc(OCc3ccccc3)cc2)CC1,u,u,11µM*,-2%,6%,3.5µM*
CSCC[C@H](NC(=O)CN)C(=O)N[C@@H](CC(=O)O)C(=O)N[C@@H](CO)C(=O)N[C@@H](CC(C)C)C(=O)N[C@@H](C)C(=O)N[C@@H](Cc1ccccc1)C(=O)N[C@@H](CO)C(=O)NCC(=O)NCC(=O)N[C@@H](CC(C)C)C(N)=O,x,x,x,x,11%,x
Cc1ccccc1CN1C(=O)c2ccccc2S(=O)c2ccc(C(=O)N3CCOCC3)cc21 (stereo not given),12%,-5%,0%[59 µM],x,x,-16%
Fc1ccc(N=Cc2ccc[nH]2)cc1,6%,4%,27%,-2%,4%,-13%
O=c1oc2ccccc2c(NC2CCCCC2)c1NS(=O)(=O)c1ccc(F)cc1,-22%,-14%,-1%,3.4µM*,-2%,u
CC(=O)NN1C(=O)/C(=C\c2ccc(Br)o2)SC1=S,u,u,40µM*,u,56µM*,-26%
O=C(O)CCN1C(=O)/C(=C\c2cccc(Oc3ccccc3)c2)SC1=S,u,50µM*,50µM*,17µM*,-8%,u
O=S(=O)(O)c1ccc(N=Nc2ccccc2)cc1,21%,-10%,u,-14%,14%,-24%
Cc1cc(Cl)ccc1NC(=O)COC(=O)c1cc([N+](=O)[O-])ccc1N1CCOCC1,-23%,-28%,56µM*,-10%,x,u
CN(C1CCCCC1)S(=O)(=O)c1ccc2c(c1)c(=O)c(C(=O)NCCc1ccccc1)cn2C,36%,x,-40%[59 µM],x,x,-18%
Cc1cc(O)cc(O)c1C(=O)Cc1ccccc1,28%,-2%,26%[59 µM],-2%,10%,-15%
